A word on the inhibition: it is the share of the control response that was lost under treatment.

Values without a mark were called inactive. The rule behind the calls is not given here.

Sequence of Pantothenate synthetase (Mycobacterium tuberculosis (strain ATCC 25618 / H37Rv)) (P9WIL5 whole entry, looked up): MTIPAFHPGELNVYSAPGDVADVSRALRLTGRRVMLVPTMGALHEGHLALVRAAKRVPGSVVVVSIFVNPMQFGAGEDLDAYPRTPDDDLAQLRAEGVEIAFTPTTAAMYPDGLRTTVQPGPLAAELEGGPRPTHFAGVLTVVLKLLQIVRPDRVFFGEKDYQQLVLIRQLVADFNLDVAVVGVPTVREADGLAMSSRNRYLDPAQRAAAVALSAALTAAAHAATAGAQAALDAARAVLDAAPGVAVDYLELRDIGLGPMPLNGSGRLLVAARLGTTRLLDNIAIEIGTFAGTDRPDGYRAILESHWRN

The test addresses Pantothenate synthetase (Mycobacterium tuberculosis (strain ATCC 25618 / H37Rv)) (UniProt P9WIL5). Put plainly: Recombinant Mtb pantothenate synthetase (PanC) inhibitors, coupled enzyme, confirmatory (AID 375).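 Note: 0% = full reaction with vehicle and 100% = no enzyme background.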 The conditions noted are these: coupled enzyme assay; at 10 µM, hits give high values.
Take `Cc1cc2ncn(C(=O)N3CCOCC3)c2cc1C`: the inhibition is 0%.

Turning to `CCNC(=O)CC(=O)Nc1ccccc1C(=O)O`, the inhibition was 0%. The result for `COc1ccc(CCNc2oc(Cc3cccc4ccccc34)nc2C#N)cc1OC` reads 5%; that for `O=C1N=C(N2CCOCC2)CS1`, 0%. With `CC1CCN(CCCNC(=O)c2coc3nc4ccccc4nc23)CC1`, the inhibition is 1%.

In the case of `Cc1cc(CN2CCN(CCC#N)CC2)c(O)c(C2(C)CCCCC2)c1`, the inhibition is 0%.

With `Cc1cnc(-c2nnc(N(C)C(=O)C3CCOC3)s2)cn1` (configuration not stated), the inhibition was 3%. `CCN(CC)C(=O)CN(c1cc(Cl)ccc1OC)S(C)(=O)=O`: the inhibition is 0%. The result for `COc1ccccc1-c1nnc(NC(=O)c2ccc(S(=O)(=O)N(C)Cc3ccccc3)cc2)o1` reads 0%; that for `CCSCCC(NC1=CC(=O)CC(C)(C)C1)C(=O)O` (configuration not stated), 0%. On to `CC(=O)N1CCc2cc(S(=O)(=O)NCCC(=O)NC3CCCc4ccccc43)ccc21` (configuration not stated), for which the inhibition is 0%. The result for `N#CC(C(=O)CCN1C(=O)C2CC=CCC2C1=O)c1nc2ccccc2[nH]1` (configuration not stated) reads 0%; that for `O=C(CN(Cc1ccco1)C(=O)c1cc(=O)[nH]c2ccccc12)Nc1ccccc1Br`, 0%. Take `COc1ccc(CC(=O)OCC(=O)NC(=O)NC2CCCCC2)cc1`: the inhibition was 7%. The value for `CCOC(=O)c1c(C)[nH]c(C(=O)COC(=O)c2ccc(F)c(S(=O)(=O)N3CCOCC3)c2)c1C` was 4%. The value for `O=C(c1ccccc1)c1ccc2nc[nH]c2c1` was 0%; that for `CCOC(=O)Nc1nnc(-c2ccccc2OC)s1` was 0%.

Values taken from PubChem BioAssay.
